Measurements reported in PubChem BioAssay (NCATS).
Results filed as inconclusive are left out. Calls of active or inactive are those of the source. Calls follow the shape of the dose curve; as a rule, active = well fitted cell-killing curve with a large enough effect; inconclusive = small, poorly fitted or top-dose-only effect; inactive = no such curve, though single readings can be large or run the other way. Starred links: 1 amine or outer side, 2 acyl side, 3 side chain; linkers in the order of their positions; H or OH if unused. Positions of bridges follow the written chain, without caps; N, C: chain ends. Non-standard residues stand in square brackets, D forms with d. Residues, ends and D or L forms follow the SMILES beside them. Chains are numbered I, II in the order given. Actinocin(9to1) = Cc1c2oc3c(C)ccc(C(=O)[*:1])c3nc-2c(C(=O)[*:2])c(N)c1=O; NMeV = CN[CH](C(=O)O)C(C)C; Sar = CNCC(=O)O

Test: qHTS of pediatric cancer cell lines to identify multiple opportunities for drug repurposing: Primary screen for Rh30 cells (AID 1347107); also: nearly all actives have a fitted effect of over 75% in size
Conditions: Rh30 rhabdomyosarcoma viability, CellTiter-Glo luminescence, 48 h; series mostly up to 46 µM; activity change, negative = cytotoxic: at the top concentration
Text: Drug repurposing or repositioning has been offered as a strategy for drug development in oncology programs. This approach has special potential for childhood cancers and other rare or orphan diseases, where the expected return on new drug development has been a disincentive to pharmaceuticals.
In this project we exploit the poly-pharmacology of drugs to discover new indications via phenotypic screening of a panel of 19 well-characterized cell lines derived from solid tumors seen in children and adolescents. The goal is to identify approved drugs with previously unrecognized anticancer properties that has the potential to reveal new mechanisms and biological processes involved in carcinogenesis or drug resistance. We employed a titration-based paradigm (quantitative high-throughput screening or qHTS), where all compounds were tested at multiple concentrations for their effect on cell viability. Concentration-response curves (CRCs) were derived directly from the primary screen, and both potency and efficacy values were used to identify compounds with robust bioactivity profiles. We screened the NIH Chemical Genomics Center (NCGC) Pharmaceutical Collection (NPC) and Mechanism Interrogation Plate (MIPE) small molecule collections of approved and investigational compounds against these cell lines; and measured metabolically active cells after 48 hours of compound treatment as a proxy for cell viability.
Assay Submitter: Nathalia J. Martinez, National Center for Advancing Translational Sciences, National Institutes of Health, Rockville, MD, USA; email: natalia.martinez@nih.gov
[1] Shen, M et al. Quantitative high-throughput phenotypic screening of pediatric cancer cell lines identifies multiple opportunities for drug repurposing. Oncotarget 2017 Dec 19;9(4):4758-4772. PMID 29435139.
The cells were obtained from University of North Carolina (UNC), Pediatric Preclinical Testing Program (PPT), and Coriell Institute (CI).
qHTS cell viability assay:
Cells were assayed in growth media at a density of 500-1,000 cells/well. Five microliters of cells were dispensed into 1,536-well, white, solid-bottom, TC-treated plates (Greiner Bio One) using a multidrop dispenser and incubated at 37 degrees C, 5% CO2, under a humidified atmosphere for 5 hours. Twenty-three nanoliters of compounds and controls (neutral control DMSO or positive control bortezomib at final concentration of 2.3 µM) were subsequently transferred by Kalypsys pintool. For primary screens, the MIPE collection was tested at 11-point dilutions (final concentrations range from 0.78 nM to 46 µM) and the NPC collection at 8-point dilutions (final concentrations range from 0.59 nM to 46 µM). Compounds tested in follow-up screens were assayed at 11-point dilutions. Cells were incubated for 48 hours, followed by addition of 3 µL of CellTiter-Glo (Promega). After a 15 min incubation at room temperature, samples were analyzed for luminescence intensity using a ViewLux High-throughput CCD imager equipped with clear filters.
% is scaled to controls: 0 for no effect and ±100 for the full control effect; potency is read from the fitted curve at half-maximal effect.

Structure (SMILES) | activity change, negative = cytotoxic | Potency
COC(=O)C=CC(=O)OC | -28.2% (inactive) | 
Nc1ccn(C2CO[C@H](CO)O2)c(=O)n1 (stereo not given in full) | 19.8% (inactive) | 
Cc1coc2c1C(=O)C(=O)c1c-2ccc2c(C)cccc12 | -2.82% (inactive) | 
c1cc(N[C@@H]2CCNC2)nc(-c2cnc3ccc(-c4cn[nH]c4)cn23)c1 | -2.62% (inactive) | 
CC1(C)O[C@@H]2C[C@H]3[C@@H]4CCC5=CC(=O)C=C[C@]5(C)[C@@H]4[C@@H](O)C[C@]3(C)[C@]2(C(=O)CO)O1 | 14.8% (inactive) | 
COc1cccc2c1C(=O)c1c(O)c3c(c(O)c1C2=O)C[C@@](O)(C(C)=O)C[C@H]3O[C@H]1C[C@H](N)[C@H](O)[C@H](C)O1 | -2.95% (inactive) | 
O=c1[nH]c(=O)n([C@H]2C[C@@H](O)[C@@H](CO)O2)cc1F |  | 2.35 µM (active)
C#CCC(Cc1cnc2nc(N)nc(N)c2n1)c1ccc(C(=O)N[C@@H](CCC(=O)O)C(=O)O)cc1 (stereo not given in full) | -29.1% (inactive) | 
CCc1ccc(C(=O)Nc2cc(CN3CCN(C)CC3)cc(C(F)(F)F)c2)cc1C#Cc1cnc2ccnn2c1 |  | 14.8 µM (active)
CN1C(C(=O)Nc2ccccn2)=C(O)c2sc(Cl)cc2S1(=O)=O | -12% (inactive) | 
CN[C@H](CC(C)C)C(=O)N[C@H]1C(=O)N[C@@H](CC(N)=O)C(=O)N[C@@H]2C(=O)N[C@H]3C(=O)N[C@H](C(=O)N[C@H](C(=O)O)c4cc(O)cc(O)c4-c4cc3ccc4O)[C@H](O)c3ccc(c(Cl)c3)Oc3cc2cc(c3O[C@@H]2O[C@H](CO)[C@@H](O)[C@H](O)[C@@H]2O[C@H]2C[C@](C)(N)[C@H](O)[C@H](C)O2)Oc2ccc(cc2Cl)[C@H]1O | 22% (inactive) | 
CCCCCCCCCCCCc1ccc(S(=O)(=O)Nc2nncs2)cc1 | 0.638% (inactive) | 
O=S(=O)(O)CCSSCCS(=O)(=O)O | 23.7% (inactive) | 
CC(=O)C1=C(O)C=C2Oc3c(C(C)=O)c(O)c(C)c(O)c3C2(C)C1=O (stereo not given) | 14.1% (inactive) | 
CCOC(=O)C=C[C@H](C[C@@H]1CCNC1=O)NC(=O)[C@@H](CC(=O)[C@@H](NC(=O)c1cc(C)on1)C(C)C)Cc1ccc(F)cc1 | 31.3% (inactive) | 
O=C(O)c1ccc(Nc2ncc3c(n2)-c2ccc(Cl)cc2C(c2c(F)cccc2F)=NC3)cc1 |  | 18.7 µM (active)
CC(C)OC(=O)[C@H](C)N[P@](=O)(OC[C@H]1O[C@@H](n2ccc(=O)[nH]c2=O)[C@](C)(F)[C@H]1O)Oc1ccccc1 | 6.74% (inactive) | 
O=[N+]([O-])c1cn2c(n1)OC[C@@H](OCc1ccc(OC(F)(F)F)cc1)C2 | -3.49% (inactive) | 
Cc1c2oc3c(C)ccc(C(=O)NC4C(=O)NC(C(C)C)C(=O)N5CCCC5C(=O)N(C)CC(=O)N(C)C(C(C)C)C(=O)OC4C)c3nc-2c(C(=O)NC2C(=O)NC(C(C)C)C(=O)N3CCCC3C(=O)N(C)CC(=O)N(C)C(C(C)C)C(=O)OC2C)c(N)c1=O (stereo not given) (I: TVP[Sar][NMeV] / II: TVP[Sar][NMeV]; ester I:1-I:C, II:1-II:C; linker I:N-II:N via Actinocin(9to1); configuration not given here) | -15.4% (inactive) | 
O=C(NNC(=O)c1ccc(CNS(=O)(=O)c2ccc(F)c(Cl)c2)cc1)c1ccccc1 | 27.7% (inactive) | 

Structure (SMILES) | activity change, negative = cytotoxic | Potency
CC(C(C)N1CC(=O)NC(=O)C1)N1CC(=O)NC(=O)C1 (stereo not given) | 19.1% (inactive) | 
CC[C@H]1OC(=O)[C@H](C)[C@@H](O[C@H]2C[C@@](C)(OC)[C@@H](O)[C@H](C)O2)[C@H](C)[C@@H](O[C@@H]2O[C@H](C)C[C@H](N(C)C)[C@@H]2O)[C@](C)(OC)C[C@@H](C)C(=O)[C@H](C)[C@@H](O)[C@]1(C)O | 9.55% (inactive) | 
Nc1nc(=O)n([C@H]2C[C@H](O)[C@@H](CO)O2)cc1F | -19.5% (inactive) | 
CC(=O)N1CCN(c2ccc(OCc3nn(C)c(C)c3-c3cccc4c(CCCOc5cccc6ccccc56)c(C(=O)O)n(Cc5cccnc5)c34)cc2)CC1 |  | 4.69 µM (active)
CC(C)C[C@H](NC(=O)CNC(=O)c1cc(Cl)ccc1Cl)B1OC(=O)CC(CC(=O)O)(C(=O)O)O1 (stereo not given in full) |  | 1.48 µM (active)
O=C1c2cccc(O)c2C(=O)c2c(O)cc(CO)cc21 | 0.0243% (inactive) | 
O=C(c1ccc(F)cc1)N1CCC[C@H](c2nc(-c3ccc(F)cc3)no2)C1 | -2.59% (inactive) | 
CCN(CC)CCNC(=O)c1c(C)[nH]c(C=C2C(=O)Nc3ccc(F)cc32)c1C |  | 27 µM (active)
CC(C)(C)c1nc2c3cc[nH]c(=O)c3c3cc(F)ccc3c2[nH]1 | 12.9% (inactive) | 
COc1cc2ncnc(Nc3cccc(Br)c3)c2cc1OC | -8.31% (inactive) | 
CCCCOc1ccc(C(=O)Nc2ccc(F)cc2F)cc1 | 11% (inactive) | 
COc1ccc2cc([S+]([O-])Cc3ncc(C)c(OC)c3C)nc2c1 | 11.1% (inactive) | 
CC1(C)CC(O)CC(C)(C)N1[O] | 24.2% (inactive) | 
C[C@](Cc1c[nH]c2ccccc12)(NC(=O)OC1C2CC3CC(C2)CC1C3)C(=O)NC[C@H](NC(=O)CCC(=O)O)c1ccccc1 (stereo not given in full) | 12.3% (inactive) | 
CC(C)C[C@H](NC(=O)[C@@H](NC(=O)c1cccc(-c2ccccc2)n1)[C@@H](C)O)B(O)O |  | 0.372 µM (active)
CC(=CC(=O)Nc1ccccc1C(=O)O)c1ccc2ccccc2c1 | -1.77% (inactive) | 
C=CC(=O)Nc1cccc(Nc2nc(NC3CCC(N(C)C)CC3)nc3c2ncn3C(C)C)c1 (stereo not given) | -9.81% (inactive) | 
Cc1ccccc1C(=O)Nc1ccc(C(=O)N2CCCC(O)c3cc(Cl)ccc32)c(C)c1 (stereo not given) | 12.9% (inactive) | 
N#Cc1c(NC(=O)c2cccc3ccccc23)sc2c1CCCC2 | 5.66% (inactive) | 
CC[C@H](CC[C@@H](C)[C@H]1CC[C@H]2[C@@H]3CC=C4C[C@@H](O)CC[C@]4(C)[C@@H]3CC[C@]12C)C(C)C | 6.67% (inactive) | 
